Bioassay records: PubChem BioAssay, National Center for Advancing Translational Sciences (NCATS)
Shown are actives, neighbours in structure and some others; about 6% of the full set was active somewhere.
DRD3 antagonist: blocks the human D3 dopamine receptor. P35462. hit rate 2.5% among 360,000. D3R cells, DiscoveRx beta-arrestin luminescence, antagonist mode; stronger effect = lower value. max response, negative = inhibition, %; in the data active means max response below about -50%; inconclusive means no clear call, values can overlap the other calls
Target sequence (P35462 whole entry, looked up): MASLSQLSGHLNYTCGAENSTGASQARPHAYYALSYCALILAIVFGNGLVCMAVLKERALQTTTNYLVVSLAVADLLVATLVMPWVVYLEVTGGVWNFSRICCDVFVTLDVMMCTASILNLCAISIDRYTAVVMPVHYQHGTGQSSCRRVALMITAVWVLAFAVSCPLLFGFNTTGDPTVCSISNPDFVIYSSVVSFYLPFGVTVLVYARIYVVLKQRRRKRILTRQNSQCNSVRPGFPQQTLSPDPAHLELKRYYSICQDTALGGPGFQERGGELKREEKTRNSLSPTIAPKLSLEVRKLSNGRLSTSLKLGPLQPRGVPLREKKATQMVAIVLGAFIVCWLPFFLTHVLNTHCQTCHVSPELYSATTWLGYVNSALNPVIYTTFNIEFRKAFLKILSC
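Cells expressing the human receptor were seeded at 1500 cells/well, incubated overnight at 37 degrees C in 5% CO2, then exposed to library compounds with dopamine controls for 90 minutes at 37 degrees C before luminescent detection.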
D1 agonist: human D1 receptor agonism. activation, % at 2 µM. P21728. hit rate 1% among 360,000. HEK293 T-REx D1 cells, calcium flux, agonist mode. AID 504660; in the data active means activation above about 30%
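Inducible HEK293 T-REx D1 cells, force-coupled to calcium signalling, were plated at 4000 cells/well with tetracycline and held overnight at 30 C. After no-wash calcium dye loading, compound-evoked calcium rise over 180 s flagged agonists.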
D1 potentiator: potentiators of human D1 dopamine receptor; hit rate 0.036% among 360,000; P21728; potentiation, % at 10 µM; AID 504651; HEK293 TREx D1 cells, calcium flux, dopamine EC20 potentiation; in the data active means potentiation above about 30%
DRD3 agonist: D3 dopamine receptor (human) agonism | D3R DiscoveRx beta-arrestin cells, luminescence, 90 min | hit rate 0.58% among 410,000 | max activation, % | AID 652048 | P35462; in the data active means max activation above about 30%
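Cells at 1500/well, incubated overnight, then treated with pinned compounds (dopamine as control) for 90 min at 37 degrees C. DiscoveRx reagent added for 30 - 60 minutes at room temperature; luminescence read.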
D1 antag: blocks dopamine activation of the human D1 receptor | P21728 | HEK293 TREx D1 cells, calcium flux, dopamine EC80; stronger effect = lower value | activity change, negative = inhibition, % at 10 µM | hit rate 3.2% among 360,000 | AID 504652; in the data active means activity change below about -30%
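Compound effects on dopamine-evoked calcium signalling were measured in tetracycline-induced HEK293 Trex D1 cells. Dopamine at EC80 followed a 180 s compound pre-read, and fluorescence was tracked kinetically for 180 s more.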
Of the large screens only hits and unclear results are named; the others gave an inactive call; ! = not active in a repeat.

C/C(=N\OCc1nc2ccccc2c(=O)n1/N=C/c1cc(C)cc([N+](=O)[O-])c1O)c1ccccc1	D1 antag -33
COc1ccccc1NS(=O)(=O)c1cccc(-n2c(O)c(C=Nc3ccccc3C(=O)O)c3ccccc3c2=O)c1	DRD3 agonist 62
CC[C@H](C)[C@H]1CNC(=S)N1CC1CCN(CCCCc2ccccc2)CC1	DRD3 antagonist -65 (no result: D1 agonist, D1 potentiator, D1 antag)
CCCSCCCNC(=O)C1CCN(c2nc3ccccc3nc2C(F)(F)F)CC1	none (no result: DRD3 antagonist)
CC(=O)SCC(=O)N=c1sc2cc(F)ccc2n1C	DRD3 agonist 45.8
CS(=O)(=O)c1nc(-c2ccc(F)cc2)cc(C(F)(F)F)n1	DRD3 antagonist -79
CCc1ccc(NC(=O)CSc2nc3c(sc4ccccc43)c(=O)n2CCCOC)cc1	none (no result: DRD3 antagonist)
CCC(=O)N1CCc2cc(CNS(=O)(=O)c3ccc(CC(C)C)cc3)ccc21	none (no result: DRD3 antagonist)
COc1ccc(CCNC(=O)C(=O)NCC(c2cccs2)S(=O)(=O)c2cccs2)cc1 (centres undefined)	none (no result: DRD3 antagonist, D1 antag)
OCc1cnc(SCc2ccccc2)n1Cc1ccccc1	none
Cn1c(Sc2ccc(C(=O)O)cc2[N+](=O)[O-])nnc1-c1ccccc1	none
Cc1ccc(OCCCC(=O)NCc2ccco2)cc1	none
CCCC(=O)Oc1ccc2c(C)cc(=O)oc2c1	none
Cc1ccc(N2CC(NC(=O)C(=O)c3c[nH]c4ccccc34)CC2=O)cc1 (centres undefined)	none (no result: DRD3 antagonist, D1 antag)
COc1ccc(N2CCN(c3nc4ccccc4n4c(C)nnc34)CC2)cc1	D1 antag -76 (no result: DRD3 antagonist)
COc1ccc(-n2c(=O)c3ccc(C(=O)NCc4ccc(C)cc4)cc3n(Cc3ccc(Cl)cc3)c2=O)cc1	none (no result: DRD3 antagonist)
O=S(=O)(c1ccc(Oc2ccc(S(=O)(=O)N(CCO)CCO)cc2)cc1)N(CCO)CCO	none
COc1ccc(C(CNC(=O)Cc2cc(OC)c(OC)c(OC)c2)N2CCCC2)cc1 (centres undefined)	none
Cc1ccc(OCc2cc(C(=O)N3CCN(C)C[C@@H]3c3ccccc3)no2)cc1C	D1 antag -31
Cc1cccc(C)c1OCC(O)CN1CCN(c2ccccc2)CC1 (centres undefined)	DRD3 agonist 63
O=C(NCc1nnnn1-c1ccccc1)c1ccc2ccccc2c1	DRD3 agonist 105 (no result: D1 agonist, D1 potentiator, D1 antag)
Cn1c(=O)cc(SCC(=O)NCc2ccc(F)cc2)c2ccccc21	none
CC(C)Sc1oc(-c2ccco2)nc1S(=O)(=O)c1ccccc1	D1 antag -48
CC(C)(C)/C(O)=C/c1nc2ccccc2[nH]c1=O	D1 agonist 44.8
CCC(C)Sc1cccc(-c2nc3ccc(C)cn3c2NC2CCCCC2)c1 (centres undefined)	DRD3 agonist 53!
O=C(CCCn1c(SCC(=O)Nc2ccccc2Cl)nc2ccccc2c1=O)NCC1CCCO1 (centres undefined)	D1 antag -33.5
c1ccc(Cc2noc(CN3CCN(CCOc4ccccc4)CC3)n2)cc1	DRD3 antagonist -53.3
c1ccc(-c2cn3nc(-c4ccccc4)c(-c4ccccc4)nc3n2)cc1	D1 agonist 73
CNS(=O)(=O)c1cccc(C(=O)OCC(=O)c2cc(C)n(-c3ccc4c(c3)OCO4)c2C)c1	D1 antag -38.5
COc1ccc(C(=O)c2cn(CC(=O)Nc3ccc4c(c3)OCO4)c3ccc(OC)cc3c2=O)cc1	none (no result: DRD3 antagonist)
Cc1cc(C)cc(NC(=O)CCNC(=O)c2ccc([N+](=O)[O-])cc2)c1	none
CN(C)CCCNc1cc(C(C)(C)C)nc2c(-c3ccccc3)cnn12	D1 agonist 58
COc1ccc(OC)c(NC(=O)C2(C)CCN2Cc2ccccc2OC(F)F)c1 (centres undefined)	DRD3 agonist 92 (no result: D1 agonist, D1 potentiator, D1 antag)
CN(C)c1ccc(NC(=O)CSC2=Nc3ccccc3C3=NC(CCC(=O)NCc4cccs4)C(=O)N23)cc1 (centres undefined)	none (no result: DRD3 antagonist)
N#Cc1c(N)nc(SCc2ccncc2)c(C#N)c1-c1cccs1	D1 antag -34.3
OCCN1CCN(Cc2cc(Cl)c3cccnc3c2O)CC1	DRD3 antagonist inconclusive
Cc1cccc(-c2nsc(SCC(=O)N3CCCC3)n2)c1	D1 antag -37
COc1ccc(OC)c(/C(O)=C/C(=O)C(=O)Nc2cc(C)cc(C)c2)c1	DRD3 antagonist -86.3
Nc1ccc(S(=O)(=O)c2ccccc2)nc1	none
O=c1cc(CN2CCN(Cc3ccccc3)CC2)c2cc3c(cc2o1)CCC3	DRD3 antagonist -61.9
O=C(C1CCN(S(=O)(=O)c2cnc[nH]2)CC1)N1CCn2c1nc1ccccc12	DRD3 antagonist -118
COc1ccc(/C=N/NC(=O)c2cccnc2)cc1	none
COc1ccc(C(=O)NCC(c2ccc(F)cc2)N2CCOCC2)cc1S(=O)(=O)N1CCCC1 (centres undefined)	none
O=C(Nc1ccc(F)c(Cl)c1)Nc1csc2ccccc12	D1 antag -33.3
Cc1ccc(CNC(=O)CN2C(=O)CSc3ccc(S(=O)(=O)N4CCCC4)cc32)cc1	none (no result: DRD3 antagonist)
N#Cc1ccc(OCC(O)CN2CCN(C(c3ccccc3)c3ccccc3)CC2)cc1 (centres undefined)	DRD3 antagonist -54
CCSc1nc2ccccc2n1C(=O)/C=C\c1ccc(OC)c(OC)c1	DRD3 antagonist -54
CC1CC1c1ccc(/C=C(\C#N)C(=O)Nc2ccc(Cl)cc2)o1 (centres undefined)	DRD3 antagonist inconclusive
Cc1cc2nc(-c3ccc(SCc4ccc(C#N)cc4)nc3)[nH]c2cc1C	D1 antag -43
COc1ccc(-c2cn3c(n2)sc2cc(C(=O)NC4CCCc5ccccc54)ccc23)cc1 (centres undefined)	none (no result: DRD3 antagonist)
COC(=O)c1c(NC(=O)CN2CCCc3ccccc32)sc(C)c1C	DRD3 antagonist -60
C/C(=N\NC(=O)c1nnn(-c2nonc2N)c1-c1ccc2c(c1)OCO2)c1ccc(C)cc1	D1 agonist 104
CC1CCCCN1C(=O)CSc1n[nH]c(-c2ccccc2)n1 (centres undefined)	D1 antag -31.5 (no result: DRD3 antagonist)
COc1ccc(C(=O)Nc2nnc(S(=O)(=O)N3CCCc4ccccc43)s2)cc1	none (no result: DRD3 antagonist)
Brc1ccc(-c2csc(N3CCCCC3)n2)cc1	none (no result: DRD3 antagonist, DRD3 agonist)
COC(=O)[C@@]12C[C@@H](CC(=O)N3CCOCC3)C(=O)N(Cc3ccc4c(c3)OCO4)C1=CCC(C)(C)C2	DRD3 antagonist inconclusive, DRD3 agonist 35.0 (no result: D1 agonist, D1 potentiator, D1 antag)
CCOc1ccccc1CNC(=O)c1cn(-c2ccc(OC)cc2)c(=O)c2ccccc12	none (no result: DRD3 antagonist)
COc1ccc(NC(=O)CC2Oc3ccccc3NC2=O)cc1 (centres undefined)	D1 antag -40.2
CC(c1ccccc1)N(CC(=O)NC1CCCCC1)S(=O)(=O)c1cccc(C(F)(F)F)c1 (centres undefined)	none
Cc1ccc(C(=O)NC(=S)Nc2ccc(Oc3ccc(Cl)cc3)cc2)cc1	none
Cc1cccc(C(=O)NCCc2nc3ccccc3n2CCC(C)C)c1	none (no result: DRD3 antagonist)
Cc1cc(F)ccc1S(=O)(=O)Nc1ccc2oc3c(c2c1)CC(C)CC3 (centres undefined)	D1 agonist 36.8 (no result: DRD3 antagonist)
COc1ccc(C(=O)Nc2ccc3c(c2)N(C2CCCC2)C(=O)c2ccccc2S3)cc1OC	none (no result: DRD3 antagonist)
O=C(CSC1=Nc2ccccc2C2=NC(CCC(=O)NC3CCCCC3)C(=O)N12)Nc1cccc(C(F)(F)F)c1 (centres undefined)	none (no result: DRD3 antagonist)
